Results as given in PubChem BioAssay (NCI).
About 83,000 compounds went through this panel and 20% of them were active in at least one assay; those are over-represented in the sample as a whole.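 Percent growth is the endpoint: 0 to 100 indicates growth inhibition (40 means 60% inhibition), 0 means no net growth, and negative values indicate cell death.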 Unmarked numbers belong to inactive results. The source made the active and inactive calls. How the source made its calls: active means growth percent below 10; inactive means the rest.

Columns and labels:
Test in all cases: NCI-60 one-dose screen, 48 h (100 = growth as untreated, 0 = no growth, -100 = all killed)
Settings in all cases: 10 µM unless noted
SK-MEL-2 melanoma = tested on: SK-MEL-2 melanoma
EKVX NSCLC = tested on: EKVX NSCLC
SN12C renal = tested on: SN12C renal
UO-31 renal = tested on: UO-31 renal
TK-10 renal = tested on: TK-10 renal
ACHN renal = tested on: ACHN renal
CAKI-1 renal = tested on: CAKI-1 renal
A498 renal = tested on: A498 renal
CCRF-CEM leukemia = tested on: CCRF-CEM leukemia
MOLT-4 leukemia = tested on: MOLT-4 leukemia

SMILES | growth (SK-MEL-2 melanoma) | growth (EKVX NSCLC) | growth (SN12C renal) | growth (UO-31 renal) | growth (TK-10 renal) | growth (ACHN renal) | growth (CAKI-1 renal) | growth (A498 renal) | growth (CCRF-CEM leukemia) | growth (MOLT-4 leukemia)
Cn1cc(-c2nonc2-c2c[nH]c3ccccc23)c2ccccc21 | 51.2% | 26% | 23.4% | 15.6% | 47.7% | 31.1% | 20.4% | -13.4% (active) | 7.68% (active) | 8.23% (active)
O=C(CSc1nc2ccc([N+](=O)[O-])cc2[nH]1)Nc1ccc(Br)cc1 | 42.2% | 50% | 46.1% | 41% | 94.5% | 52.6% | 39.6% | 30.9% | 39.1% | 26.6%
C=NNc1ccccc1 | 123% | 92.8% | 89.6% | 71% | 127% | 78% | 84.1% | 77.1% | 71.5% | 105%
C#CCn1cnc2c(Nc3cccc(NC(=O)CCl)c3)ncnc21 | 46% | 45.3% | 31.2% | 46.7% | 76.9% | 23.4% | 29.9% | 78.7% | 4.81% (active) | 4.44% (active)
COC(=O)Cc1nc(C#N)c(N(C)C)o1 | 89.4% | 116% | 90.3% | 82.4% | 93.3% | 101% | 97.2% | 125% | 92.9% | 97.6%
Cn1c(/C=C/[N+](=O)[O-])cc2ccccc21 | 11.2% | 46.1% | 43.7% | -56.9% (active) | 57.7% | -29.7% (active) | 82.8% | -20% (active) | 30.1% | 26.7%
Cn1cc(-c2nn3cc(-c4ccccc4)nc3s2)c2ccccc21 | 79.6% | 72.5% | 78.7% | 42.8% | 95.5% | 74.2% | 55.3% | 85.3% | 76.4% | 65.3%
COc1cccc(/C=C2\COc3ccc(O)cc3C2=O)c1 | 104% | 98.4% | 30.1% | 69.1% | 101% | 84.7% | 80.4% | 104% | -0.603% (active) | 40.2%
COc1ccc(-c2cc(-c3ccc(OC)cc3)nc(NCCCNc3ccnc4cc(Cl)ccc34)n2)cc1 | 83.9% | 80.4% | -62.3% (active) | 48.9% | 127% | 96.2% | 75.3% | 23.2% | 3.08% (active) | 1.68% (active)
CC(C)CCC[C@@H](C)C1CCC2C3CCC4=C/C(=N/OCCN(C)C)CC[C@]4(C)C3CC[C@@]21C (stereo not given in full) | 83.7% | 94.7% | 92.6% | 61.7% | 70.4% | 88.9% | 79.9% | 80.8% | 26.6% | 49.2%
CCOC(=O)C/C(=N\Nc1cc(=O)[nH]c2ccc(Cl)cc12)C(=O)OCC | 116% | 105% | 94.9% | 83.7% | 104% | 99.3% | 92.4% | 108% | -51.5% (active) | -0.305% (active)
O=[N+]([O-])/C(=C\c1ccco1)c1ccccc1Cl | 60.6% | 83.1% | 78.4% | 66.6% | 82.8% | 81.1% | 67% | 41.9% | 60.5% | 74.1%
CCn1cc(C(=O)NN=C2CCCCCC2)c(=O)c2ccc(C)nc21 | 105% | 93.2% | 85.5% | 75.2% | 95.7% | 84.7% | 79.9% | 58% | 91.7% | 71%
